Shown are actives, neighbours in structure and some others; about 19% of the full set was active somewhere.
TDP1 cell CPT: qHTS for Inhibitors of human tyrosyl-DNA phosphodiesterase 1 (TDP1): qHTS in cells in presence of CPT | Potency, µM (top dose mostly 46.2 µM), for the others: at the top dose activity change, negative = growth inhibition, most hits filed as inhibitors | 420,000 tested, 12% active | chicken DT40 Tdp1-/-;hTDP1 cells + 20 nM CPT, ATP luminescence, 48 h; note: potency is the fitted concentration of half-maximal effect; % is set by controls: 0 for no effect and ±100 for the full control effect; nearly all actives have a fitted effect of over 55% in size
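Chicken DT40 Tdp1-/- cells complemented with human TDP1, 400 cells/well, exposed to compounds plus 20 nM camptothecin for at least 48 h at 37 C; viability read as ATP content by CellTiter-Glo luminescence.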
IL1B secr inh: qHTS for Inhibitors of Inflammasome Signaling: IL-1-beta AlphaLISA Primary Screen; THP-1 LPS/ATP IL-1B secretion, AlphaLISA, 16 h; stronger effect = lower value; activity change, % at 57.5 µM; 360,000 tested, 4.7% active; AID 743279, 2014; in the data active = activity change below about -50%; inconclusive = mostly about -30% to -49%; note: % is set by controls: 0 for no effect and ±100 for the full control effect
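Secreted IL-1B measured by AlphaLISA bead assay after 16 h compound exposure of THP-1 cells; compounds (final up to 57.5 uM) added 1 h before LPS (250 ng/mL) and ATP (1.25 mM) stimulation; lower signal means less secretion.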
TGFb SMAD3 inh: qHTS for Inhibitors of TGF-b. HepG2 CAGA-GFP TGF-b/SMAD3 reporter, GFP fluorescence, 18 h; TGF-beta stimulated, 500 pg/mL final. Potency, µM (highest dose often 46.1 µM), inactives show at the highest dose activity, negative = inhibition, actives largely listed as inhibitors. 410,000 tested, 1.2% active. AID 588855, 2011; note: potency is the fitted concentration of half-maximal effect; % is set by controls: 0 for no effect and ±100 for the full control effect; nearly all actives have a fitted effect of over 65% in size
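Smad-responsive CAGA-GFP expression was quantified in HEPG2 cells exposed to compounds and 500 pg/mL final TGF-beta for 18 h at 37 degrees C; unstimulated wells defined full inhibition.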
HepG2 viability: qHTS for Inhibitors of TGF-b: Cytotox Counterscreen | AID 588856, 2011 | Potency, µM (series often up to 46.1 µM), inactives show top-dose activity change, negative = cytotoxicity, hits mostly cytotoxic | 410,000 tested, 0.76% active | HepG2 CAGA-GFP viability, ATP luminescence, 18 h; note: potency is the fitted concentration of half-maximal effect
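HepG2 CAGA-GFP cells (1000/well, DMEM with 1% FBS) received compound, then TGF-beta at 500 pg/mL final, and were incubated 18 hours at 37 degrees C. Viability was read by CellTiter-Glo luminescence. Media-only wells were set as complete cell-killing and DMSO as no toxicity.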
TDP1 cell noCPT: qHTS for Inhibitors of human tyrosyl-DNA phosphodiesterase 1 (TDP1): qHTS in cells in absence of CPT | AID 686978, 2013 | Potency, µM (highest dose often 46.2 µM), without a hit: top-dose activity change, negative = growth inhibition, usual class: inhibitors | 420,000 tested, 15% active | DT40 Tdp1-/- hTDP1 cells, no CPT, ATP luminescence, 48 h; note: potency is the fitted concentration of half-maximal effect; % is set by controls: 0 for no effect and ±100 for the full control effect; nearly all actives have a fitted effect of over 55% in size
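Stably hTDP1-transfected Tdp1-null chicken DT40 cells were treated with library compounds minus camptothecin and grown for at least 48 hr at 37 °C, after which cellular ATP was quantified by luminescence.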
S-ASM inh: Inhibitors of Secretory Acid Sphingomyelinase (S-ASM): qHTS; Sphingomyelin phosphodiesterase (Homo sapiens), P17405; placental ASM, HMU-PC fluorogenic substrate, 60 min; Potency, µM (top dose mostly 57.5 µM), inactives show at the top dose activity change, negative = inhibition, hits mostly inhibitors; 340,000 tested, 0.006% active; AID 504937, 2011; note: potency is the fitted concentration of half-maximal effect
Target sequence (P17405 47-631 limits assumed): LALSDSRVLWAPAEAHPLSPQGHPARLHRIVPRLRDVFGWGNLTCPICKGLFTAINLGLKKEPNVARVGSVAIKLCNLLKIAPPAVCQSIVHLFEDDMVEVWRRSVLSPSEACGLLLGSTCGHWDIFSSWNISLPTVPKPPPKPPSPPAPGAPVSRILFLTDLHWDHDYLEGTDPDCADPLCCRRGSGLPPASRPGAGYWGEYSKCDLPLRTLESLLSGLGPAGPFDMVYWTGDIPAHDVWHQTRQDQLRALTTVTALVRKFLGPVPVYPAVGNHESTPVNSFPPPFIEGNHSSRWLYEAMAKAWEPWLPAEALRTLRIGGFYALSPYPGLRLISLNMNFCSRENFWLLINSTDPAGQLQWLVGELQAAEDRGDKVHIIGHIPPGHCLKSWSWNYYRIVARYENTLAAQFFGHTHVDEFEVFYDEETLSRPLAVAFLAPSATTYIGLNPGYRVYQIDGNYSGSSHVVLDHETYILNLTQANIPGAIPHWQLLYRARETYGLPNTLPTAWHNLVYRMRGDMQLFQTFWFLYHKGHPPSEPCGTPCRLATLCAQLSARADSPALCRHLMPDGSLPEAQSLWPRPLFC
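Fluorogenic HMU-PC substrate (9 uM final) is turned over by placental ASM in 60 min at 37 C after a 10 min compound preincubation. Reaction ended by alkaline stop (pH 10), with fluorescence read at 386/447 nm.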
* marks the source's active call; other numbers are inactive results; ? = inconclusive; / = not tested or not shown. Unless noted, calls come from the whole dose curve; as a rule, active = well fitted curve in the direction sought with a large enough effect; inconclusive = small, poorly fitted or top-dose-only effect, or another doubt; inactive = no such curve, though single readings can be large; an effect the other way counts as inactive or inconclusive.

SMILES	TDP1 cell CPT	IL1B secr inh	TGFb SMAD3 inh	HepG2 viability	TDP1 cell noCPT	S-ASM inh
CCC(=O)Nc1ccc2c(c1)nc(CN1CCCCC1)n2C	-9%	-17	-6%	-7%	9%	9%
Cc1sc2ncnc(NCc3ccco3)c2c1C	10µM*	-59*	-25%	-6%	16µM*	8%
CCc1ccc(OC(=O)/C=C/c2ccco2)cc1	-4%	46	-5%	0%	14%	3%
COc1cc(NC(=O)Cn2nnc(-c3ccccc3N)n2)cc(OC)c1	?	-59*	6%	-18%	?	-5%
CCOc1ccc(CCNC(=O)c2cnc3sc(N4CCCCC4)nn3c2=O)cc1	?	/	0%	2%	-25%	/
Cc1ccccc1C(=O)N1CCc2c([nH]c3ccccc23)C1C(F)(F)F (configuration not stated)	?	-55*	?	4%	?	-9%
O=C1NC(=O)N2CCSC2(Cc2ccccc2)N1 (configuration not stated)	?	-19	0%	-35%	-21%	-3%
O=C(CSc1nnc2scc(-c3ccc(Cl)cc3)n12)Nc1ccc(F)cc1	-8%	/	-1%	-18%	-20%	/
CCC(=O)N1c2ccccc2CC1C(=O)NCCN1CCN(c2cccc(C)c2C)CC1 (configuration not stated)	23µM*	/	7%	-11%	?	/
CC(C)[C@H](NC(=O)OC(C)(C)C)c1cc(C(=O)N(C)CCN(C)C)c(N)s1	1%	-13	/	/	12%	/
COCCCNC(=O)CC1C[C@H](C(=O)N(C(C)C)C(C)C)[C@@]2(C)c3[nH]c4ccc(OC)cc4c3CCN2C1=O (some centres not stated)	-16%	0	?	-1%	?	0%
COc1cc2cnc(-c3ccccc3)c(-c3ccc(C#N)cc3)c2cc1OC	?	-22	13%	-8%	16µM*	-19%
COc1cc(OC)c(OC)cc1CN1CCCC(c2[nH]ncc2-c2cccc(C(F)(F)F)c2)C1 (configuration not stated)	?	/	/	/	23µM*	/
COc1ccccc1C(=O)NCC(=O)N/N=C/c1cccc(Cl)c1	-23%	-29	-12%	1%	-14%	-1%
COc1cccc(C2NC(=S)NC3=C2CCc2ccccc23)c1 (configuration not stated)	?	9	2%	-2%	-26%	9%
CCCN(CCC)C(=O)Cc1coc2ccc3ccccc3c12	?	-2	-16%	-18%	18µM*	-6%
O=C(C1COc2ccccc2O1)N1CCN(c2ccc([N+](=O)[O-])cc2)CC1 (configuration not stated)	?	-84*	-27%	-10%	21µM*	-18%
Cn1cc(C(=O)c2ccc(Cl)cc2Cl)cc1C(=O)N/N=C(\N)COc1ccc(F)cc1	?	-1	-6%	-3%	16µM*	-7%
C=CCOC(=O)C1=C[C@H](c2ccc(C(F)(F)F)cc2)[C@@H](CCCO)[C@H](OCC)O1	23µM*	19	-14%	-22%	?	-6%
CCOc1ccc(NS(=O)(=O)c2ccc(C(=O)NNC(=O)c3ccccc3O)cc2)cc1	?	138	-5%	-15%	?	-4%
COc1ccc(/C(O)=C/C(=O)C(=O)NNC(=O)c2ccccc2)cc1	-4%	8	1%	-8%	-4%	-7%
CCOc1ccccc1N(C(=O)c1snc(C(N)=O)c1N)C(C(=O)NCCC(C)C)c1ccco1 (configuration not stated)	?	-11	-9%	0%	21µM*	328%
COc1cccc(-c2nn(C)c3sc(C(=O)NCc4ccc(C)cc4)cc23)c1	?	-19	?	-82%	?	-18%
O=C(CCCn1c(=O)[nH]c2ccc(Br)cc2c1=O)N1CCN(c2cccc(Cl)c2)CC1	15µM*	/	5µM*	-28%	8.2µM*	/
O=C(CSCc1ccc(F)cc1)N1CCN(c2ccccc2F)CC1	21µM*	/	-4%	-13%	26µM*	/
SMILES	TDP1 cell CPT	IL1B secr inh	TGFb SMAD3 inh	HepG2 viability	TDP1 cell noCPT	S-ASM inh
CCCCCNCc1ccc(Cl)cc1	17%	6	-1%	-8%	-13%	0%
CN(C)c1cccc(C(=O)N2CCC(c3ccncc3)CC2)c1	21µM*	/	-28%	-15%	-75%	/
CN(Cc1ccccc1)C(=O)COc1cc(Cl)ccc1Cl	-18%	?	3%	5%	-4%	-2%
Cc1csc2nc(-c3ccc(NS(=O)(=O)c4cccc(F)c4)cc3)cn12	?	/	-22%	-16%	16µM*	/
Cc1cc(OCC(=O)NCCc2ccc(S(N)(=O)=O)cc2)c2c(C)cc(=O)oc2c1	-4%	-18	16%	2%	2%	0%
Nc1nc(N)c2cc(Sc3ccc4ccccc4c3)ccc2n1	18µM*	?	11µM*	-179%	8.2µM*	10%

Screens (PubChem)
